Bioassay records: PubChem BioAssay, Broad Institute
Hedgehog inh: Sonic Hedgehog pathway inhibition; Shh-LIGHT2 Gli-luciferase reporter, 30 h; inhibition, % (no concentration beside the values); actives 2.1% (n = 22,000); AID 2313;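 active = mean inhibition across valid replicates above about 65%, limit read from the data; inconclusive = mean under the limit, yet half or more replicates past it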;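 also: pathway switched on by Shh-conditioned medium diluted 1 in 25 in low serum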
MITF inhib: MITF inhibition; TRPM1 promoter luciferase, luminescence, 24 h; inhibition, % (no concentration beside the values); actives 0.28% (n = 37,000); in the data active = inhibition above about 85%; inconclusive = no clear call, values can overlap the other calls; inactive = below about 68%;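 also: human melanocyte line stably carrying TRPM1 promoter luciferase reporter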
NOMO-1 viab: STK33 inhibitor candidate reducing NOMO-1 cell viability. actives 7.5% (n = 37,000). NOMO-1 AML viability, CellTiter-Glo luminescence, 72 h. AID 2330. inhibition, % (test concentration not listed); in the data active = inhibition above about 80%; inconclusive = no clear call, values can overlap the other calls
Each line names hits and unclear results; the compound was inactive in the other large screens. Shown are actives, neighbours in structure and some others; about 7.8% of the full set was active somewhere.

C[C@H](CO)N1C[C@H](C)[C@H](CN(C)Cc2ccc(C(=O)Nc3ccccc3N)cc2)Oc2ccc(N(C)C)cc2C1=O	NOMO-1 viab 110.6 (no result: Hedgehog inh)
C[C@H]1CN([C@@H](C)CO)C(=O)c2cccc(NC(=O)Nc3ccc(C(F)(F)F)cc3)c2O[C@@H]1CN(C)Cc1ccc(Cl)c(Cl)c1	NOMO-1 viab 107
C[C@H](CO)N1C[C@H](C)[C@@H](CN(C)C(=O)Nc2ccc(C(F)(F)F)cc2)Oc2c(NC(=O)c3nc4ccccc4s3)cccc2C1=O	none
C[C@@H]1CN([C@@H](C)CO)C(=O)Cc2cc(NC(=O)Nc3ccc(F)cc3)ccc2O[C@@H]1CN(C)CC1CCCCC1	NOMO-1 viab 80.9
Cc1noc(C)c1NC(=O)N(C)C[C@H]1Oc2ccc(NS(=O)(=O)c3cccs3)cc2CC(=O)N([C@H](C)CO)C[C@H]1C	none
O=C(CC1(O)C(=O)N(Cc2cccc3ccccc23)c2ccccc21)c1ccccn1 (configuration not stated)	NOMO-1 viab 111.5 (no result: Hedgehog inh)
Cc1nc(SCC(=O)Nc2cccc(Cl)c2Cl)nc2c1CCCC2	none (no result: Hedgehog inh)
COc1ccc(C)cc1NC(=O)c1ccc(OCC(=O)Nc2cc(Cl)ccc2Cl)cc1	none (no result: Hedgehog inh)
C=C1C(=O)O[C@@H]2C3=C(C)CC[C@]34O[C@@H](C[C@@H]4C)[C@H]12	NOMO-1 viab 114.2
C/C=C(/C)C(=O)O[C@H]1C[C@@](C)(O)C(=O)[C@@H](OC(=O)/C(C)=C\C)[C@@]2(C)CC[C@@](O)(C(C)C)[C@H]12	none
O=c1c2c3c(sc2[nH]c(=S)n1Cc1ccccc1)CCC3	none (no result: Hedgehog inh)
COc1ccc2c(c1)CCC1C2CCC2(C)C(=O)CCC12 (configuration not stated)	none
CC(C)(C)c1ccc(OCC(O)CN2CCN(CCO)CC2)cc1 (configuration not stated)	none (no result: Hedgehog inh)
CC(C)=CCc1c(O)ccc2ccc(=O)oc12	none
CC(=O)Nc1cccc(-c2nnc(SCC(=O)N3CCN(c4ccccc4)CC3)n2C)c1	none (no result: Hedgehog inh)
CCOC(=O)c1cnc2c(c(C)nn2C)c1Sc1nnc(SC)s1	Hedgehog inh 84, NOMO-1 viab 125
C[C@@H]1CN([C@H](C)CO)C(=O)c2cc(NC(=O)Cc3cn(C)c4ccccc34)ccc2O[C@@H]1CN(C)Cc1ccccc1	none (no result: Hedgehog inh)
CCc1oc2ccccc2c1C(=O)c1cc(Br)c(O)c(Br)c1	none
COc1cc(C)c(Cl)c(C)c1S(=O)(=O)NCc1cccnc1	none (no result: Hedgehog inh)
C[C@@H]1CN([C@@H](C)CO)C(=O)c2cc(N(C)C)ccc2O[C@H]1CN(C)Cc1ccc(C(=O)Nc2ccccc2N)cc1	NOMO-1 viab 109.7 (no result: Hedgehog inh)
N#CCCN(CCC#N)C(=O)c1cc(-c2ccccc2)nc2ccccc12	none (no result: Hedgehog inh)
Nc1cccc(-c2cc3c(Oc4cccc(O)c4)ncnc3[nH]2)c1	NOMO-1 viab 91.0
C[C@@H]1CN([C@H](C)CO)C(=O)c2cccc(NC(=O)C3CC3)c2O[C@H]1CN(C)S(=O)(=O)c1cccs1	none
C[C@@H]1CN([C@H](C)CO)C(=O)c2cc(NS(=O)(=O)c3ccccc3)ccc2O[C@H]1CN(C)Cc1ccc(C(=O)Nc2ccccc2N)cc1	none (no result: Hedgehog inh)
CCOc1ccc2nc(SCC(=O)Nc3ccc(C)cc3C)[nH]c2c1	NOMO-1 viab inconclusive (no result: Hedgehog inh)
C[C@H]1CN([C@@H](C)CO)C(=O)Cc2cc(NC(=O)Nc3ccc(F)cc3)ccc2O[C@H]1CN(C)S(=O)(=O)c1ccc(Cl)cc1	NOMO-1 viab 114
C[C@@H]1CN([C@H](C)CO)C(=O)c2cc(NC(=O)NC3CCCCC3)ccc2O[C@@H]1CN(C)Cc1ccncc1	none
C[C@@H]1O[C@@H](O[C@H]2[C@H](OC(=O)[C@]34CCC(C)(C)C[C@H]3C3=CCC5[C@@]6(C)C[C@H](O)[C@H](O[C@@H]7O[C@H](C(=O)O)[C@@H](O)[C@H](O)[C@H]7O)[C@@](C)(CO)C6[C@H](O)C[C@@]5(C)[C@]3(C)C[C@H]4O)O[C@@H](CO)[C@@H]2O)[C@H](O)[C@H](O)[C@H]1O[C@@H]1OC[C@@H](O)[C@H](O[C@H]2OC[C@](O)(CO)[C@H]2O)[C@H]1O (some centres not stated)	none
C[C@@H]1CN([C@H](C)CO)C(=O)Cc2cc(NC(=O)Nc3ccccc3)ccc2O[C@H]1CN(C)S(=O)(=O)c1ccc(F)cc1	none
C[C@H]1CN([C@@H](C)CO)C(=O)c2cc(NC(=O)Cc3cn(C)c4ccccc34)ccc2O[C@H]1CN(C)Cc1ccccc1	NOMO-1 viab 84 (no result: Hedgehog inh)
C[C@@H]1O[C@@H](O[C@H]2[C@H](O[C@H]3[C@H](O)[C@@H](C(=O)O)O[C@@H](O[C@H]4CC[C@@]5(C)C(CC[C@]6(C)C5CC[C@]57OC[C@@]8(CCC(C)(C)CC85)[C@H](O)C[C@]76C)C4(C)C)[C@@H]3O[C@@H]3O[C@H](CO)[C@@H](O[C@@H]4OC[C@@H](O)[C@H](O)[C@H]4O)[C@H](O)[C@H]3O)O[C@H](CO)[C@H](O)[C@@H]2O)[C@H](O)[C@H](O)[C@H]1O (some centres not stated)	none
Cc1[nH]c2ccccc2c1C(=O)CSc1nc(-c2ccccc2)cs1	none (no result: Hedgehog inh)
CCCN1C(=O)C(O)(CC(=O)c2ccc(OC)c([N+](=O)[O-])c2)c2ccccc21 (configuration not stated)	NOMO-1 viab 118 (no result: Hedgehog inh)
C[C@H](CO)N1C[C@H](C)[C@H](CN(C)Cc2ccccc2)Oc2ccc(NC(=O)Nc3ccccc3)cc2C1=O	none (no result: Hedgehog inh)
C[C@@H]1CN([C@H](C)CO)C(=O)c2cccc(NC(=O)Nc3ccc(F)cc3)c2O[C@@H]1CN(C)C(=O)Nc1cccc2ccccc12	none
O=C(CSc1nc(Nc2ccccc2)nc(N2CCOCC2)n1)N1CCc2ccccc21	none (no result: Hedgehog inh)
Cc1ccc2c(c1)c(-c1ccccc1)c(-c1ccccc1)n2CC(O)CN1CCN(CCO)CC1 (configuration not stated)	NOMO-1 viab 90.5 (no result: Hedgehog inh)
Cc1ccc(S(=O)(=O)Nc2cccc3c2O[C@H](CN(C)C(=O)NC2CCCCC2)[C@H](C)CN([C@H](C)CO)C3=O)cc1	none (no result: Hedgehog inh)
C[C@@H]1CCCCO[C@H](CN(C)C(=O)Nc2ccc(F)cc2)[C@@H](C)CN([C@H](C)CO)C(=O)c2cc(NS(=O)(=O)c3ccc(Cl)cc3)ccc2O1	none
C[C@@H]1CN([C@H](C)CO)C(=O)c2cc(NC(=O)Nc3ccc4c(c3)OCO4)ccc2O[C@@H]1CN(C)Cc1ccc(C(=O)Nc2ccccc2N)cc1	NOMO-1 viab inconclusive (no result: Hedgehog inh)
CC(C)C[C@@H](NC(=O)OCC1c2ccccc2-c2ccccc21)C(=O)O	none
Cc1nc(N=C(N)N)nc2ccccc12	NOMO-1 viab 89
C[C@@H]1CN([C@H](C)CO)C(=O)Cc2cc(NC(=O)Nc3ccc4c(c3)OCO4)ccc2O[C@H]1CN(C)S(C)(=O)=O	none
CC(NC(=O)COc1ccccc1C(C)(C)C)c1ccccc1 (configuration not stated)	NOMO-1 viab 115
C[C@@H]1CN([C@@H](C)CO)C(=O)c2cc(NC(=O)Cc3cn(C)c4ccccc34)ccc2O[C@H]1CN(C)Cc1ccc(C(F)(F)F)cc1	NOMO-1 viab 91
CSc1n[nH]c(-c2cccc(Cl)c2)c1C#N	none (no result: Hedgehog inh)
C[C@H](CO)N1C[C@H](C)[C@H](CN(C)Cc2ccc(Oc3ccccc3)cc2)Oc2ccc(NC(=O)Cc3ccccc3)cc2C1=O	none (no result: Hedgehog inh)
COC(=O)c1ccc(C(=O)OC)c(NC(=O)c2cc(-c3ccccn3)nc3c(C)c(C)ccc23)c1	none (no result: Hedgehog inh)
C[C@@H]1CN([C@H](C)CO)C(=O)c2cc(NC(=O)Nc3ccc(C(F)(F)F)cc3)ccc2O[C@H]1CN(C)S(=O)(=O)c1cccs1	none (no result: Hedgehog inh)
C=C1C(=O)OC2/C=C(\CO)C(OC(C)=O)C/C=C(/C)CC(OC(=O)/C(C)=C\CO)C12 (configuration not stated)	NOMO-1 viab 121
COc1ccc(NC(=O)c2ccc(-c3ccc(-c4noc(C)n4)cc3C)cc2)cc1OCCN(C)C	Hedgehog inh inconclusive, NOMO-1 viab 115
